Sampled rows, rich in hits. Any-hit rate of the full collection: about 0.68%.
ugtP null kill: compounds lethal to S. aureus RN4220 ugtP deletion mutant | 0.54% of 330,000 active | growth inhibition, % (no concentration beside the values) | OD600 growth, 16 h; in the data active = growth inhibition above about 68%
Sa RN4220 lethal: S. aureus RN4220 growth inhibition | OD600, 16 h | inhibition, % (test concentration not listed) | 0.33% of 330,000 active | AID 1259311; in the data active = inhibition above about 85%
Rv3671c protease: inhibitors of M. tuberculosis serine protease Rv3671c. P9WHR9. inhibition, % at 5.96 µM. 0.048% of 320,000 active. AID 2606; in the data active = inhibition above about 38%;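 also: extracellular domain of Rv3671c used as enzyme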
Target sequence (P9WHR9 whole entry, looked up, the tested form may be a part): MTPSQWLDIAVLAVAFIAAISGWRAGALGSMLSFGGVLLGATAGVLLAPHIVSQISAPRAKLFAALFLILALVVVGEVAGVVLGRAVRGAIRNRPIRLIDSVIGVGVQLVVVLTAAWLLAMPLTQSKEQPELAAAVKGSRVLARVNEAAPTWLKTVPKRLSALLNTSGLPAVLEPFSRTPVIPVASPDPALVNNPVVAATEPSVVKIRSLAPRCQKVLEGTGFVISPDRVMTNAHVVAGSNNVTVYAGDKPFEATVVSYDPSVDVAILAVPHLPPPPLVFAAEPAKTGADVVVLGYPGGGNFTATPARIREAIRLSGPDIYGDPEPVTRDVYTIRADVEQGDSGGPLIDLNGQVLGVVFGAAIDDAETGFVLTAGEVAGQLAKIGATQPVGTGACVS
Mtb bLac sens: beta-lactam sensitization of Mtb H37Rv; M. tuberculosis H37Rv growth with meropenem, percent inhibition; inhibition, % at 25 µM; 0.27% of 330,000 active; AID 434955; call rule not given here;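 also: growth measured after seven days incubation then overnight dye step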
Mtb hypoxia inh: inhibitors of hypoxia-regulated fluorescent reporter in Mycobacterium tuberculosis | M. tuberculosis hypoxia-regulated fluorescent reporter, fluorescence | 0.1% of 300,000 active | AID 1159583 | fluorescence inhibition, % (concentration not given with the values); in the data active = fluorescence inhibition mostly above about 23%, no sharp cut-off; inactive = mostly below about 17%
Mtb UGM inh: blocks M. tuberculosis UGM enzyme; AID 504406; P9WIQ1; 0.06% of 320,000 active; purified UGM, fluorescence polarization probe displacement; inhibition, % at 10 µM; in the data active = inhibition above about 10%, passing the limit was not always enough
Each line names hits and unclear results; the compound was inactive in the other large screens; ! = not confirmed by another sample.

O=[N+]([O-])c1ccc2c(c1)ncn2-c1ccccc1	none
CCCCCCCOC(=O)C[N+](C)(C)CCOC1CC2CCC1(C)C2(C)C (stereo not given)	ugtP null kill 100, Sa RN4220 lethal 100 (no result: Rv3671c protease, Mtb bLac sens, Mtb UGM inh)
CCCCCn1nc(-c2ccccc2)c2nc3ccccc3nc21	Mtb UGM inh 37.7 (no result: ugtP null kill, Sa RN4220 lethal, Mtb hypoxia inh)
O=[N+]([O-])c1ccc(-n2cnc3ccccc32)c([N+](=O)[O-])c1	Mtb hypoxia inh 41.6
O=C(NCc1ccc(F)cc1)c1cccc2c1C(=O)c1ccc(N3CCC(Cc4ccccc4)CC3)cc1S2(=O)=O	Mtb UGM inh 33
O=C(CCN1C(=O)/C(=C/c2ccccc2Cl)SC1=S)NC1=NCCS1	ugtP null kill 86.7
COc1ccc2c(c1)C1C(CO2)C(c2ccccc2)[C@]2(C)C(=O)Nc3ccc(Cl)cc3C(=O)N12 (stereo not given in full)	none (no result: Rv3671c protease, Mtb bLac sens, Mtb UGM inh)
Cc1ccc(NC(=O)C2=C(c3ccccc3)S(=O)(=O)CCS2(=O)=O)cc1	ugtP null kill 100
O=c1c2ccccc2oc2cc(-c3ccc4[nH]ccc4c3)ccc12	ugtP null kill 88.2, Sa RN4220 lethal 88.1
CC[C@@]1(O)C(=O)OCc2c1cc1n(c2=O)Cc2cc3c(CN(C)C)c(O)ccc3nc2-1	Mtb UGM inh 33.5
CC1CCN(CC(=O)n2c3c(c4ccccc42)CCCC3)CC1	none
CC[n+]1c(/C=C/N(C)c2ccccc2)n(-c2ccccc2)c2ccc(-c3nc4ccccc4s3)cc21	ugtP null kill 100.8, Sa RN4220 lethal 99.8 (not shown: Mtb hypoxia inh)
COc1ccc(C2C=C(c3cccs3)Nc3nc(CCCO)nn32)cc1 (stereo not given)	Mtb UGM inh 28.6 (no result: ugtP null kill, Sa RN4220 lethal, Mtb hypoxia inh)
Cc1cc(N2C(=O)C(O)=C(C(=O)c3cc4ccccc4o3)C2c2ccc(OC(C)C)cc2)no1 (stereo not given)	ugtP null kill 100.2, Sa RN4220 lethal 100.4
COc1cccc(C2C(C(=O)c3cc4ccccc4o3)=C(O)C(=O)N2c2cc(C)on2)c1OC (stereo not given)	none
CC(=O)OCC1=C(C(=O)O)N2C(=O)C(NC(=O)c3ccc(COc4cccc(Cl)c4Cl)o3)C2SC1 (stereo not given)	ugtP null kill 100, Sa RN4220 lethal 100
CC1CN(S(=O)(=O)c2ccc(C(=O)Nc3nnc(-c4ccccn4)o3)cc2)CC(C)O1 (stereo not given)	none
ON=Cc1cc(Br)ccc1OCc1ccccc1F	ugtP null kill 87.4 (no result: Rv3671c protease, Mtb bLac sens, Mtb hypoxia inh, Mtb UGM inh)
CCn1cc(C(=O)O)c(=O)c2cc(F)c(N3CCN(C(=S)NC(=O)c4ccc(F)c(F)c4)CC3)cc21	ugtP null kill 99.9, Sa RN4220 lethal 99.6
C[C@@]12C(=O)Nc3ccc(Cl)cc3C(=O)N1C1c3cc(Br)ccc3OCC1C2c1ccccc1 (stereo not given in full)	none (no result: Rv3671c protease, Mtb bLac sens, Mtb UGM inh)
Cc1nc(NC(=O)c2ccc(Cl)cc2)nc2cc3c(cc12)OCO3	none
CCc1ccc(Nc2n[n+](-c3ccccc3)c(-c3c(Cl)cccc3Cl)s2)cc1	ugtP null kill 100, Sa RN4220 lethal 100 (not shown: Mtb hypoxia inh)
CN1CCN(c2ccc(S(C)(=O)=O)cc2[N+](=O)[O-])CC1	none
COCCNS(=O)(=O)c1ccc(-c2ccc(C)cc2)cc1	Mtb hypoxia inh 77 (no result: Mtb bLac sens)
Cc1ccc(-c2csc(NCCn3c(-c4ccncc4)nc4cc(C(F)(F)F)ccc43)n2)cc1	Sa RN4220 lethal 93.7
COc1ccc(-c2nc3oc4cc(OC)ccc4c(=O)c3c(=O)n2Cc2ccco2)cc1	ugtP null kill 97.9
CCn1cc(C(=O)NCc2cccc(F)c2)c(=O)c2cc(F)c(N3CCN(C(=O)c4ccco4)CC3)cc21	none (no result: Mtb hypoxia inh)
C[C@@]12C(=O)N(c3ccc(F)cc3)C(=O)N1C1c3ccccc3OCC1C2c1ccccc1 (stereo not given in full)	none (no result: Rv3671c protease, Mtb bLac sens, Mtb UGM inh)
CCc1c(C)c(C#N)c2[nH]c3ccccc3n2c1=S	ugtP null kill 92.2, Sa RN4220 lethal 93.2
Fc1ccc(-[n+]2nc(Nc3ccccc3)sc2-c2c(Cl)cccc2Cl)cc1	none (no result: ugtP null kill, Sa RN4220 lethal, Mtb hypoxia inh)
C#CCOCCOCCOCCNc1nc(N2CCN(C(=O)C(CCC(=O)O)n3cc(C(N)CC(C)C)nn3)CC2)nc(N2CCN(C(=O)C(C(C)CC)n3cc(C(N)CO)nn3)CC2)n1 (stereo not given)	none (no result: Rv3671c protease, Mtb bLac sens, Mtb UGM inh)
CCc1ccc(OCC(=O)NNCC(=O)Nc2ccc(OC)cc2)cc1	Mtb hypoxia inh 56.9 (no result: Rv3671c protease, Mtb bLac sens, Mtb UGM inh)
COc1ccc2oc(C(=O)OCC(=O)NCc3ccc(OC)c(OC)c3)c(C)c2c1	none (no result: Rv3671c protease, Mtb bLac sens, Mtb UGM inh)
Oc1c(I)cc(I)c2cccnc12	ugtP null kill 95.8, Sa RN4220 lethal 95.5 (no result: Mtb UGM inh)
Cn1c(-c2ccccc2)cc2ccccc21	none
COc1ccc(-c2nnc(NC(=O)c3ccc(S(=O)(=O)N4CCCc5ccccc54)cc3)o2)cc1	ugtP null kill 100, Sa RN4220 lethal 98
O=[N+]([O-])c1ccc(N=Nc2ccc(O)cc2O)cc1	ugtP null kill 98, Sa RN4220 lethal 99 (not shown: Mtb hypoxia inh)
CCOC(=O)c1cnn(-c2nc(SC)nc3sc4c(c23)CCCC4)c1N	ugtP null kill 100.2, Sa RN4220 lethal 99.8
Cn1c(/C=C/c2ccccc2)nc2ccccc2c1=O	none
CC(NC(=O)c1ccccc1Cl)C(=O)OCC(=O)N1CC2(C)CC1CC(C)(C)C2 (stereo not given)	none (no result: Rv3671c protease, Mtb bLac sens, Mtb UGM inh)
Cn1c(/C=C/c2ccc([N+](=O)[O-])o2)nc2ccccc2c1=O	ugtP null kill 97, Sa RN4220 lethal 99 (not shown: Mtb hypoxia inh)
CC(C)(C)C1COC(=O)CCCCC=CCC(CC(=O)NCCO)C(=O)N1 (stereo not given)	none (no result: Rv3671c protease, Mtb bLac sens, Mtb UGM inh)
CC1CCC(=O)N(CCC(Sc2ccccc2)c2ccccc2)CC1 (stereo not given)	none (no result: Rv3671c protease, Mtb bLac sens, Mtb UGM inh)
CCn1cc(C(=O)NCc2cccnc2)c(=O)c2cc(F)c(N3CCN(C(=O)c4ccco4)CC3)cc21	ugtP null kill 100, Sa RN4220 lethal 96 (no result: Mtb hypoxia inh)
COc1cc(C=NNC(=O)c2cc(-c3cccn3C)n[nH]2)cc(OC)c1OC	ugtP null kill 90.0 (not shown: Rv3671c protease, Mtb bLac sens, Mtb hypoxia inh, Mtb UGM inh)
CC(C=NN1C(=O)CSC1=S)=Cc1ccccc1	none (no result: Rv3671c protease, Mtb bLac sens, Mtb UGM inh)
CC(CO)NC(=O)C(C)C1C[C@@]1(C)C(NC(=O)OCc1ccccc1)c1ccccc1 (stereo not given in full)	none (no result: Rv3671c protease, Mtb bLac sens, Mtb UGM inh)
CCOC(=O)NC(=O)C(C#N)=CNc1sccc1C(=O)OC	none (no result: Rv3671c protease, Mtb bLac sens, Mtb UGM inh)
COc1ccc(-c2coc3cc(OC4OC(CO)C(O)C(O)C4O)c(OC)cc3c2=O)cc1 (stereo not given)	none (no result: Rv3671c protease, Mtb bLac sens, Mtb UGM inh)
COC(=O)c1cccc(NC(=S)Nc2ccccc2Cl)c1	none
Nc1c(-c2ccccc2)nc(Cl)nc1-c1ccccc1	none
CCCOC(=O)C[N+](C)(C)CCOC1CC2CCC1(C)C2(C)C (stereo not given)	none
Cc1cc(C(C)(C)C)cc(C)c1Cn1c2[n+](c3ccc(C(F)(F)F)cc31)CCCCC2	ugtP null kill 100.3, Sa RN4220 lethal 100.6 (not shown: Mtb hypoxia inh)
Cc1sc2cc3c(c(C(=O)c4ccccc4)[n+]2c1C)-c1cccc2cccc-3c12	ugtP null kill 100, Sa RN4220 lethal 100 (not shown: Mtb hypoxia inh)
C=CCNC1=C(Cl)C(=O)c2ccccc2C1=O	ugtP null kill 90.5, Sa RN4220 lethal 95.5, Mtb bLac sens inconclusive
CCN1C(=O)C2C(c3ccc(C)cc3)N3C(=O)N(c4ccc(C)cc4)C(=O)[C@@]3(CC)C2C1=O (stereo not given in full)	none (no result: Rv3671c protease, Mtb bLac sens, Mtb UGM inh)
O=C(NC(=S)Nc1ccc(S(=O)(=O)Nc2nccs2)cc1)c1ccccc1	ugtP null kill 91.4
C=CCNC(=S)NNc1nc2c(c(=O)[nH]1)C1(CCCCC1)Cc1ccccc1-2	ugtP null kill 85.4
